Test results: the supplement of paper PMC11732987, “Enantioselective OTUD7B fragment discovery through chemoproteomics screening and high-throughput optimisation” (Communications Chemistry, 2025)

Tests used:
Assay in all cases: log2 ratio of Biotin-Ahx-Ub-VS probe labelling (fragment/DMSO); higher = less target engagement (more negative = stronger competition), active = hit call of the paper (q ≤ 0.05, log2 ratio ≤ -1)
Conditions in all cases: compound concentration: 200 uM; treatment time: 3 h
ALG13 = molecular target: T1, ALG13 (UniProt Q9NP73)
T1 sequence (whole entry): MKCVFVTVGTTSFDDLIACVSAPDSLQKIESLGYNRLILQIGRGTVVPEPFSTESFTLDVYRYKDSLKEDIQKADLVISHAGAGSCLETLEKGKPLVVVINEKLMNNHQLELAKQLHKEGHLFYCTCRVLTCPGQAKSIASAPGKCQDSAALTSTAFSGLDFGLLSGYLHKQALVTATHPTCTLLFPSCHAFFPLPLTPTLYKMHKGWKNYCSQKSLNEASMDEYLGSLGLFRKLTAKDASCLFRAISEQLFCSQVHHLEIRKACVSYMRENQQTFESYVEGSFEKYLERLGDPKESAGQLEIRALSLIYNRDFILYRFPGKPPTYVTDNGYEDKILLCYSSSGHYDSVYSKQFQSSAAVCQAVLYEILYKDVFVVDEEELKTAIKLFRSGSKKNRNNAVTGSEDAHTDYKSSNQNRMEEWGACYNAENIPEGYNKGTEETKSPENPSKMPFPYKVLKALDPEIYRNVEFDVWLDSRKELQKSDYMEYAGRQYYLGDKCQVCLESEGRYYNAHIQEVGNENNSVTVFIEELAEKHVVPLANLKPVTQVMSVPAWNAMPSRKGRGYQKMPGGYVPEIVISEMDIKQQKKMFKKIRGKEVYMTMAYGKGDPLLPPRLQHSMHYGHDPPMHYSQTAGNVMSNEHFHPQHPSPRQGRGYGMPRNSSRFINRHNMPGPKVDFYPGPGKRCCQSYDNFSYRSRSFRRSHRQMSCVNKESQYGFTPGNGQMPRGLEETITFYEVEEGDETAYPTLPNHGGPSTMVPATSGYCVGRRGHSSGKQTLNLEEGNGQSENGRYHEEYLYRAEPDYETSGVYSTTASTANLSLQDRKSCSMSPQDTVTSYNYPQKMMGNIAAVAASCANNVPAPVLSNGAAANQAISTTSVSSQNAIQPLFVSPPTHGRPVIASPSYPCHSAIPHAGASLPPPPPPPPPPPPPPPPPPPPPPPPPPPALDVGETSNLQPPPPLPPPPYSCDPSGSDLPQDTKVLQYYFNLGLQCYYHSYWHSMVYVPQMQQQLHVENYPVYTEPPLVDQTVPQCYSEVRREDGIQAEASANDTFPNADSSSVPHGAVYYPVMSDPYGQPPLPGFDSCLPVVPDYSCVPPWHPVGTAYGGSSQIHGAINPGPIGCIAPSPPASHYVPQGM
Procedure, shortened: (§1)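 Each value is an average log2 ratio of fragment to vehicle, tested by unpaired t-test. The underlying Spectronaut label-free quantities were global-median-normalised, and only proteins with ≥2 unique peptides were included. Triplicate HEK293T lysate samples (495 µg) were exposed to fragment at 200 µM or vehicle for 3 h, then to Biotin-Ahx-Ub-VS at 0.5 µM final for 1 h, before NeutrAvidin enrichment of labelled DUBs, LysC and trypsin digestion, and diaPASEF LC-MS/MS.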

ATXN3 = ATXN3 (UniProt P54252)
Procedure, shortened: as §1

BAP1 = molecular target: T2, BAP1 (UniProt Q92560)
T2 sequence (whole entry): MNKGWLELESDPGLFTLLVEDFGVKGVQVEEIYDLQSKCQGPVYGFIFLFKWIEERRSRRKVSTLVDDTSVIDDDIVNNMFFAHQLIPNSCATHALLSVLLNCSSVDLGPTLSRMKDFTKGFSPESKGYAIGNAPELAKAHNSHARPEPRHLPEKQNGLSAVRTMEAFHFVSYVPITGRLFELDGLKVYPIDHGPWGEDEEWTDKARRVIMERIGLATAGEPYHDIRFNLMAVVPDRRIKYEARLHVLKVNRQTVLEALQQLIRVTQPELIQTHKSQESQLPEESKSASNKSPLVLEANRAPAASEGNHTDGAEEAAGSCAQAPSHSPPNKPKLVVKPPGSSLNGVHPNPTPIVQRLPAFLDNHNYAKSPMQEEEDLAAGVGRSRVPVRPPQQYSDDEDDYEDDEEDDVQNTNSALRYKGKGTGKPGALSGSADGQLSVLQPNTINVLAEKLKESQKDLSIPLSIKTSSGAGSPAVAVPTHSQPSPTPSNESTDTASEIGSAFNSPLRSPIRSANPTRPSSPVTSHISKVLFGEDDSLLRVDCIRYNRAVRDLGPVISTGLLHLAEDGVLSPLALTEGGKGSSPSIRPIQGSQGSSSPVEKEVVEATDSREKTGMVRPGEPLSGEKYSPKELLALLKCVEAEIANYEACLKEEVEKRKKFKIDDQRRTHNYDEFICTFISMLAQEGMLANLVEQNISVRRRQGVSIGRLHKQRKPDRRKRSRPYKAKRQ
Procedure, shortened: as §1

EIF3F = EIF3F (UniProt O00303)
Procedure, shortened: as §1

EIF3H = EIF3H (UniProt O15372)
Procedure, shortened: as §1

FAM105A = molecular target: T3, FAM105A (UniProt Q9NUU6)
T3 sequence (whole entry): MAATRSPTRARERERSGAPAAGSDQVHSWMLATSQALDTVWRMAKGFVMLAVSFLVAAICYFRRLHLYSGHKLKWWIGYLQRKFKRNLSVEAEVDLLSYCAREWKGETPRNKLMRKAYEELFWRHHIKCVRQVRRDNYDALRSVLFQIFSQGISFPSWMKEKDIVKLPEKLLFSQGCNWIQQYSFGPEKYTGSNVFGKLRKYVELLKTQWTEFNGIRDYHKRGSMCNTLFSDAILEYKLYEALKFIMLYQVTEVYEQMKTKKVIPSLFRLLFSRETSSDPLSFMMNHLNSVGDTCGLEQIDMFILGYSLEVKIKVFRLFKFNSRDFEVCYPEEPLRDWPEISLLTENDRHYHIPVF
Procedure, shortened: as §1

OTUB1 = OTUB1 (UniProt Q96FW1)
Procedure, shortened: as §1

OTUD4 = molecular target: T4, OTUD4 (UniProt Q01804)
T4 sequence (whole entry): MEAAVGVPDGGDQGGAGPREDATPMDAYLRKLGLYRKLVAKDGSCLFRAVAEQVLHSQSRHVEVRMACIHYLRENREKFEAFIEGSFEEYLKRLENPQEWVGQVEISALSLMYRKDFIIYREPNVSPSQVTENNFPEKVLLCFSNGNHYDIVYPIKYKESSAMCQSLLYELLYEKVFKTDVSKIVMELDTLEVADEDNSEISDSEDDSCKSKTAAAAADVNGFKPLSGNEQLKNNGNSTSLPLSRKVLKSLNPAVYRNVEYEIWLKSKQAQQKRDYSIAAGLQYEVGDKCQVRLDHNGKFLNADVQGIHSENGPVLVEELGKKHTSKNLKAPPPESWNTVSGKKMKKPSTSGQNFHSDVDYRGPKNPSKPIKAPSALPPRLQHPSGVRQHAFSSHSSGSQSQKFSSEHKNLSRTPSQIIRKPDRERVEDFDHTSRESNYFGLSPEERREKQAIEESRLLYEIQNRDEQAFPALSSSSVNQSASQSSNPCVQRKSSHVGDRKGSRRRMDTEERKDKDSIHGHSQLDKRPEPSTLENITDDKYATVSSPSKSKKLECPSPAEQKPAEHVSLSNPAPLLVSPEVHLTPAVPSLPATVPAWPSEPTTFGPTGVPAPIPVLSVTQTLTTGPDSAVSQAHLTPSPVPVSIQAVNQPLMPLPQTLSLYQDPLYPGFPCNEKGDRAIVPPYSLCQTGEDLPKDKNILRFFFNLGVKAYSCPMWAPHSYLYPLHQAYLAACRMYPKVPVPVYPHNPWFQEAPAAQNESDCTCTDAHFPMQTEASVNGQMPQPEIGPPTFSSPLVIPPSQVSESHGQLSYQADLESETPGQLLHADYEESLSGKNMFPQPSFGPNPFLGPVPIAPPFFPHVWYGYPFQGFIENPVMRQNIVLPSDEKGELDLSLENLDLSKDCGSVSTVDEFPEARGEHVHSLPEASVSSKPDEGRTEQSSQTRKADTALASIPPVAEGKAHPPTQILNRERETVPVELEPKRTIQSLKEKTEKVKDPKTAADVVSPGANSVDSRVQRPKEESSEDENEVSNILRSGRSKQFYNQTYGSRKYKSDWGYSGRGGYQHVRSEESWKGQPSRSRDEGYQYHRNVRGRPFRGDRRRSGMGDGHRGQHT
Procedure, shortened: as §1

OTUD5 = molecular target: T5, OTUD5 (UniProt Q96G74)
T5 sequence (whole entry): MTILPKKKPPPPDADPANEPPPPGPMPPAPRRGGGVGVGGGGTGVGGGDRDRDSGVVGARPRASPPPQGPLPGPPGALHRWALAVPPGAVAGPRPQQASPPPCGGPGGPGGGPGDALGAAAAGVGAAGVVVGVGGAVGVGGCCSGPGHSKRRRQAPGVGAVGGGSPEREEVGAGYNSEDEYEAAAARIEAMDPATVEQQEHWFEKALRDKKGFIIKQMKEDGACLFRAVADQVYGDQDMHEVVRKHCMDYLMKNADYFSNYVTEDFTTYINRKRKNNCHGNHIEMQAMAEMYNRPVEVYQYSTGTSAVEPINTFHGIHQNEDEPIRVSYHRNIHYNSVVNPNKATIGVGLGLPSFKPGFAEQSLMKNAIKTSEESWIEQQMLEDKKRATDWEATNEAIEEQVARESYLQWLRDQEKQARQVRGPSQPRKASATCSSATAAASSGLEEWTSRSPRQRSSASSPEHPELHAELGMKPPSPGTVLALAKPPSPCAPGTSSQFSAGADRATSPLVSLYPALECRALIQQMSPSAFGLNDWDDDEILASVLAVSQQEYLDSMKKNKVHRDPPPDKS
Procedure, shortened: as §1

Measured: log2 ratio of Biotin-Ahx-Ub-VS probe labelling

Sequence of OTUB1 (Q96FW1 whole entry): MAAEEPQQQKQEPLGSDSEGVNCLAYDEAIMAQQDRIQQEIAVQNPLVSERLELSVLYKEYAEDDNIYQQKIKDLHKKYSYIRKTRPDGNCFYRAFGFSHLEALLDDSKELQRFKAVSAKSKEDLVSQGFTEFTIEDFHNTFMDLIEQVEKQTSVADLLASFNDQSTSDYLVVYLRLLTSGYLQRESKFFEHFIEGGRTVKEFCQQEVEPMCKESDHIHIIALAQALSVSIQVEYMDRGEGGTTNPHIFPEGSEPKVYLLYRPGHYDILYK
Sequence of EIF3H (O15372 whole entry): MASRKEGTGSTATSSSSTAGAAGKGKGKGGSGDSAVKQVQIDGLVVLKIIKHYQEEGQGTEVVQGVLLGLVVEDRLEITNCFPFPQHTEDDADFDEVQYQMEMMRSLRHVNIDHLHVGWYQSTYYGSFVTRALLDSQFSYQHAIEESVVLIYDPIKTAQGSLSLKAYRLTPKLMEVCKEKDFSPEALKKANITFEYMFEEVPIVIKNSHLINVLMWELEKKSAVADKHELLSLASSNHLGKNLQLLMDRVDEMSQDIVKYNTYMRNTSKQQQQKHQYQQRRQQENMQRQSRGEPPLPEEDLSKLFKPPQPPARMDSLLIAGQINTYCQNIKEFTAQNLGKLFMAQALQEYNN
Sequence of EIF3F (O00303 whole entry): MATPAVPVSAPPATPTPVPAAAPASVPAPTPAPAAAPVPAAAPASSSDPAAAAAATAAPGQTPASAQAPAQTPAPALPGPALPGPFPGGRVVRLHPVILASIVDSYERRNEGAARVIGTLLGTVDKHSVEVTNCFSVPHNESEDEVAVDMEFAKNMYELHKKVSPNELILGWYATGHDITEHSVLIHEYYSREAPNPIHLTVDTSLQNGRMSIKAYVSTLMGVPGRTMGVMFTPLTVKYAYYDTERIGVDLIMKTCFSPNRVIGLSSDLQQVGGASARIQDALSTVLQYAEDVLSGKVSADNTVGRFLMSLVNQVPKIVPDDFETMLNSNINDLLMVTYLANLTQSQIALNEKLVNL
Sequence of ATXN3 (P54252 whole entry): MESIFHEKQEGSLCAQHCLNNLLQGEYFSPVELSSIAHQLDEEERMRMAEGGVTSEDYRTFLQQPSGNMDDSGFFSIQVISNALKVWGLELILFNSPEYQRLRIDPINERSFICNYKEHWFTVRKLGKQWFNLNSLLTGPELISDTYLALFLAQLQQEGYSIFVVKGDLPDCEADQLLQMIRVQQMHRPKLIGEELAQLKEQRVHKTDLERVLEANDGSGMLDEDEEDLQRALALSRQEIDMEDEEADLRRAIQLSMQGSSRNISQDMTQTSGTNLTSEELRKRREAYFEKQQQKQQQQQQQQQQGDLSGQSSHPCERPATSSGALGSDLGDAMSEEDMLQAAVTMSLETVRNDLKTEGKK

O=C(CCl)NC1CCN(C(=O)C2CCCCC2)CC1
active: BAP1 -1.71
inactive: ALG13 -0.358 | ATXN3 -0.103 | EIF3F -0.569 | EIF3H 0.155 | FAM105A -0.0528 | OTUB1 -0.0801 | OTUD4 0.0192 | OTUD5 -0.0926
